L3MBTL1 inh – blocks human L3MBTL1. Q9Y468. AlphaScreen L3MBTL1–H3K9me1 peptide binding. Potency, µM (doses to about 57.1 µM), for inactives: at the highest dose activity, negative = inhibition, most hits filed as inhibitors. actives 0.66% (n = 230,000); also: % is scaled to controls: 0 for no effect and ±100 for the full control effect; nearly all actives have a fitted effect of over 60% in size
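L3MBTL1 (50 nM) pre-complexed 30 min with biotinylated H3(1-15)K9me1 peptide (75 nM), then compounds added for 30 min at room temperature; AlphaScreen streptavidin donor/nickel chelate acceptor beads (10 ug/mL final) read after 30 min dark incubation.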
JMJD2A Tudor – blocks the human JMJD2A Tudor domain; O75164; AlphaScreen JMJD2A-Tudor / H3K4me3 peptide binding; Potency, µM (top dose mostly 114 µM), inactives show at the top dose activity change, negative = inhibition, hits mostly inhibitors; actives 4.4% (n = 390,000); also: % is scaled to controls: 0 for no effect and ±100 for the full control effect; nearly all actives have a fitted effect of over 50% in size
G9a block – blocks human histone lysine methyltransferase G9a. Q96KQ7. G9a H3K9 monomethylation, AlphaScreen, 2 h. Potency, µM (titrated, usually from 102 µM), inactives show top-dose activity, negative = inhibition, hits mostly inhibitors. actives 8.8% (n = 350,000). AID 504332; also: % is scaled to controls: 0 for no effect and ±100 for the full control effect; nearly all actives have a fitted effect of over 75% in size
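G9a (20 nM) was preincubated 15 min with compound, then reacted 2 h at room temperature with 500 nM biotin-H3K9 peptide and 20 µM SAM. Monomethyl-H3K9 detected by AlphaScreen using anti-H3K9me1 antibody.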
Sfp inh – blocks B. subtilis Sfp PPTase activity | actives 3.5% (n = 310,000) | Biochemical Sfp PPTase activity, qHTS | Potency, µM, for the others: largest response in the series, negative = inhibition, actives largely listed as inhibitors | AID 1490 | Q9F4F7;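 also: the enzyme is Sfp with the accession as filed and its product quenches rhodamine fluorescence; 0% = enzyme reaction without inhibitor and -100% = no enzyme wells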
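Sfp 15 nM + cpd, 15 min RT; start w/ rhodamine-CoA 5 uM, BHQ-2-YbbR 12.5 uM (final); 50 mM Hepes pH 7.6, 10 mM MgCl2, 0.01% NP-40, 0.01% BSA; read 525/598 nm at 0 and 30 min.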
HP1b binding inh – inhibitors of HP1-beta chromodomain binding to methylated histone tails; AlphaScreen HP1-beta / biotin-H3K9me3 peptide binding; Potency, µM (series often up to 114 µM), inactives show at the highest dose activity change, negative = inhibition, hits mostly inhibitors; actives 0.56% (n = 390,000); also: nearly all actives have a fitted effect of over 70% in size
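AlphaScreen: HP1-beta (50 nM) preformed 30 min with biotin-H3(1-18)K9me3 peptide (50 nM) in PBS pH 7.4, 0.01% Tween-20. Compound added for 30 min at RT, then streptavidin donor/nickel chelate acceptor beads (10 ug/mL) for 30 min.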
BAZ2B inh – blocks human BAZ2B; AlphaScreen BAZ2B-H3K14Ac peptide displacement; actives 4.4% (n = 360,000); Potency, µM (doses to about 114 µM), for the others: top-dose activity change, negative = inhibition, most hits filed as inhibitors; Q9UIF8; also: % is scaled to controls: 0 for no effect and ±100 for the full control effect; nearly all actives have a fitted effect of over 60% in size
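Compounds, titrated to a top concentration of 110 uM, were incubated 30 min at room temperature with preformed BAZ2B/acetyl-K14 H3 peptide complex (50 nM each). Proximity signal was measured by AlphaScreen after 20 min with beads.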
An asterisk follows results filed as active; [ ] = dose if it differs, or a comment. Sampled rows, rich in hits. Any-hit rate of the full collection: about 12%. Calls follow the shape of the dose curve; as a rule, active = well fitted curve in the direction sought with a large enough effect; inconclusive = small, poorly fitted or top-dose-only effect, or another doubt; inactive = no such curve, though single readings can be large; an effect the other way counts as inactive or inconclusive. Potency is read from the fitted curve at half-maximal effect.

What do the screens show for `CC(NC(=O)C1CCN(S(=O)(=O)c2ccc3c(c2)oc(=O)n3C)CC1)c1ccccc1` (stereo not given)?
JMJD2A Tudor: -23%; G9a block: -3%[59 µM]; HP1b binding inh: 20%; BAZ2B inh: -3%

How did CCCNC(=O)c1ccccc1NC(=O)COc1cccc2c1OC(C)(C)C2 do in these assays?
L3MBTL1 inh: 6%; JMJD2A Tudor: -18%; G9a block: -23%; HP1b binding inh: 6%; BAZ2B inh: 8%

Results for O=[N+]([O-])c1cccc2ccc(/C=C/c3ccc(F)cc3)nc12 ?
L3MBTL1 inh: -21%; JMJD2A Tudor: inconclusive; G9a block: 13µM*; Sfp inh: 2%; HP1b binding inh: -16%; BAZ2B inh: inconclusive

What do the screens show for `CC(=O)c1cccc(NC(=O)C2CCN(C(=O)c3ccc([N+](=O)[O-])cc3)CC2)c1`?
L3MBTL1 inh: -1%; JMJD2A Tudor: -9%; G9a block: -13%; Sfp inh: 26%; HP1b binding inh: 21%; BAZ2B inh: -28%

What do the screens show for `CC(=O)c1ccc(NC(=O)C(C)Sc2nnc3ccccn23)cc1` (stereo not given)?
L3MBTL1 inh: 0%; JMJD2A Tudor: -14%; G9a block: -21%[59 µM]; HP1b binding inh: 45%; BAZ2B inh: 9%

How did COc1ccc(/C=C2\SC(N3CCc4ccccc4C3)=NC2=O)cc1OC do in these assays?
L3MBTL1 inh: -15%; JMJD2A Tudor: inconclusive; G9a block: 13µM*; Sfp inh: -6%; HP1b binding inh: inconclusive; BAZ2B inh: -37%

How did COc1ccc(OC)c(NC(=O)CSc2nnc(Cc3cccn3C)n2-c2ccc(F)cc2)c1 do in these assays?
L3MBTL1 inh: -9%; JMJD2A Tudor: -35%; G9a block: inconclusive; Sfp inh: -8%; HP1b binding inh: 1%; BAZ2B inh: 50µM*

Results for COc1ccc(N2CCN(C(CNC(=O)C3CCCCC3)c3ccco3)CC2)cc1 (stereo not given) ?
L3MBTL1 inh: -16%; JMJD2A Tudor: -32%; G9a block: 45µM*; HP1b binding inh: inconclusive; BAZ2B inh: -7%

Results for COc1ccccc1N=Nc1c(C)[nH]n(-c2ccccc2)c1=O ?
L3MBTL1 inh: -5%; JMJD2A Tudor: inconclusive; G9a block: -21%; Sfp inh: 14%; HP1b binding inh: inconclusive; BAZ2B inh: inconclusive

What do the screens show for `COc1cccc(Cn2nnc(C(=O)NCc3ccc(Cl)cc3Cl)c2N)c1`?
JMJD2A Tudor: 0%; G9a block: -8%[59 µM]; HP1b binding inh: 6%; BAZ2B inh: -4%

Results for COc1cc2c(cc1NC(=O)CCCN1C(=O)CCC1=O)oc1ccccc12 ?
L3MBTL1 inh: -2%; JMJD2A Tudor: -14%[11.4 µM]; G9a block: 3%[12.7 µM]; Sfp inh: -5%; HP1b binding inh: -1%; BAZ2B inh: -3%

Results for O=C(NC(=S)NNC(=O)c1ccccc1O)c1cccc([N+](=O)[O-])c1 ?
JMJD2A Tudor: 79µM*; G9a block: 52%[2.33 µM]; Sfp inh: 14%; HP1b binding inh: -18%; BAZ2B inh: 45µM*

What do the screens show for `N#Cc1ccc(S(=O)(=O)N2CCN(c3nc(-c4ccccc4)nc4ccccc34)CC2)cc1`?
JMJD2A Tudor: -18%; HP1b binding inh: 50%

How did O=C(/C=C/c1ccccc1)COC(=O)c1ccccc1 do in these assays?
JMJD2A Tudor: 3%; HP1b binding inh: 42%

What do the screens show for `S=c1cnc2ccccc2[nH]1`?
L3MBTL1 inh: 2%; JMJD2A Tudor: 4.5µM*; G9a block: 1µM*; Sfp inh: 20µM*; HP1b binding inh: inconclusive; BAZ2B inh: 56µM*

How did Cc1ccccc1Cc1n[nH]c(=S)n1N do in these assays?
L3MBTL1 inh: 5%; JMJD2A Tudor: 2.8µM*; G9a block: 2.5µM*; Sfp inh: -30%; HP1b binding inh: inconclusive; BAZ2B inh: -31%

How did O=C(Nc1cc(Cl)ccc1Cl)c1cc([N+](=O)[O-])cc(Br)c1O do in these assays?
JMJD2A Tudor: 56µM*; HP1b binding inh: -23%

What do the screens show for `O=C(OCc1ccc([N+](=O)[O-])cc1)c1cc(=O)c2ccccc2o1`?
JMJD2A Tudor: -8%; G9a block: 50µM*; Sfp inh: 15%; HP1b binding inh: 18%; BAZ2B inh: -1%

What do the screens show for `CCn1c(=O)n(CC)c2cc(N3CCCC3)c(NC(=O)c3ccccc3C)cc21`?
JMJD2A Tudor: inconclusive; G9a block: 50µM*; Sfp inh: -10%; HP1b binding inh: -2%; BAZ2B inh: inconclusive

Results for COc1ccc(NC(=O)N2CCc3nc(-c4ccccc4)c4c(c3C2)CO[C@@H](C)C4)cc1 ?
Sfp inh: 18%

Results for CCSc1nnc(NC(=O)CSc2nnc(CNC(=O)c3ccc(OC)cc3)o2)s1 ?
L3MBTL1 inh: 2%; JMJD2A Tudor: -1%; G9a block: -17%[59 µM]; Sfp inh: -20%; HP1b binding inh: 31%; BAZ2B inh: 7%

Results for CCC(CC)C(=O)NCCN1CCN(C(=O)C(CC)CC)CC1 ?
L3MBTL1 inh: -2%; JMJD2A Tudor: -7%; G9a block: 5.6µM*; Sfp inh: 12%; HP1b binding inh: 28%; BAZ2B inh: -3%[57.1 µM]

What do the screens show for `COCCc1nn2c(=O)cc(COC(=O)c3ccc(C(C)(C)C)cc3)nc2s1`?
JMJD2A Tudor: -22%; G9a block: 2%[59 µM]; HP1b binding inh: 32%; BAZ2B inh: -16%

What do the screens show for `Cc1ccc(S(=O)(=O)OCC(=O)Nc2ccc(C(=O)O)c(O)c2)cc1`?
JMJD2A Tudor: 20µM*; HP1b binding inh: -10%

Results for CCC1=NN(C(=O)c2ccccc2O)C(O)(c2ccccc2)C1 (stereo not given) ?
L3MBTL1 inh: inconclusive; JMJD2A Tudor: 7.1µM*; G9a block: 3%; Sfp inh: 9%; HP1b binding inh: 13%; BAZ2B inh: 50µM*

Results for Cn1c(=O)c(-c2cccc(F)c2)nc2cncnc21 ?
G9a block: 1%[0.501 µM]; Sfp inh: 15%

Results for COc1ccccc1Nc1cc2ccccc2c(=O)[nH]1 ?
JMJD2A Tudor: 79µM*

From PubChem
